MEKK3 PB1 HTS = modulators (inhibitors or enhancers) of MEK5 binding to human MEKK3 PB1 domain | Q99759 | bead-based flow cytometry, Alexa488-MEK5 binding to MEKK3; actives lie on both sides; 0 = blocked by unlabeled MEK5, 100 = vehicle | binding response (% of control), % at 10 µM | hit rate 1.4% among 290,000 | AID 1529;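 active means binding response more than 3 SD above or below the average of its plate-row segment, actives on both sides; inconclusive means wells at one plate position flagged as instrument error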;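 further: Alexa488 bead fluorescence after subtracting the streptavidin-only scavenger bead signal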
Target sequence (Q99759 whole entry, looked up, the tested form may be a part): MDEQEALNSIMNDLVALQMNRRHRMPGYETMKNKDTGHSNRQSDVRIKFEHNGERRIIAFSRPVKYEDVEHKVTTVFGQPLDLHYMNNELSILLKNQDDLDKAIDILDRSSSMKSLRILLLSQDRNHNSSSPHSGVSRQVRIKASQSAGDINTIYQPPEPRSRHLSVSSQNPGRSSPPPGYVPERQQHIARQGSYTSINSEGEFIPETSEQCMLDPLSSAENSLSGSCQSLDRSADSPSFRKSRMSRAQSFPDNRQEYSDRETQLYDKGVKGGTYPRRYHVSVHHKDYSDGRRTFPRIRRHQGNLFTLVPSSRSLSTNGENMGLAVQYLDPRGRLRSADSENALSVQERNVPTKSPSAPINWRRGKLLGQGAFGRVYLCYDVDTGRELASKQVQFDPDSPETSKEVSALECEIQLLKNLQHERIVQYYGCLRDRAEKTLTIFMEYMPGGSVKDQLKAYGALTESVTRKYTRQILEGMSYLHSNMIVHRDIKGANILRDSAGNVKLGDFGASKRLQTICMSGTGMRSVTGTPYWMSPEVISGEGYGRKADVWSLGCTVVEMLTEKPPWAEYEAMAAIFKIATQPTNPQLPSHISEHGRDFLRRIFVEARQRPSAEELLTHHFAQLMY
UBC13 inh = blocks human UBC13 polyubiquitin chain formation. P61088. TR-FRET. inhibition, % at 20 µM. hit rate 0.47% among 330,000; in the data active means inhibition above about 45%, passing the limit was not always enough; inconclusive means no clear call, values can overlap the other calls
Rce1 inhib = yeast Ras-converting enzyme inhibition; yeast membranes, quenched prenylated peptide cleavage fluorescence; Q03530; calls only; hit rate 0.27% among 290,000;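 active means fall in fluorescence gain of 50% or more versus controls, with final raw signal at or below 3038400; inconclusive means same 50% fall but final raw signal above 3038400; inactive means fall in fluorescence gain under 50%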;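 further: plate controls were neutral control wells for no effect and wells lacking membranes for full effect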
MEKK2 WT-MEK5 = raises or lowers MEK5 binding to wildtype human MEKK2 PB1 domain | binding response (% of control), % at 10 µM | bead flow cytometry, Alexa488-MEK5 binding to MEKK2 WT; actives lie on both sides | Q9Y2U5 | AID 1531 | hit rate 1.1% among 290,000; in the data active means binding response below about 67% or above about 130%; inconclusive means no clear call, values can overlap the other calls; inactive means in between
MEKK2 mut-MEK5 = signal of MEK5 binding to mutant human MEKK2 PB1 domain; AID 1530; bead flow cytometry, Alexa488-MEK5 binding to MEKK2 mutant; hit rate 0.35% among 290,000; percent response, % at 10 µM; in the data active means percent response above about 24%, passing the limit was not always enough
Casp3 counter = caspase-3 inhibition (UBC13 counter-screen); hit rate 4% among 1,400; inhibition, % at 20 µM; shares compounds with UBC13 inh; Recombinant caspase-3, Caspase-Glo 3/7 luminescence, 60 min;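 active means mean inhibition across replicates above about 26%, limit read from the data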;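 further: plate controls were DMSO with caspase-3 for no effect and DMSO wells lacking enzyme for full effect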
UBC13 conf = human UBC13 polyubiquitin inhibition, confirmed; shares compounds with UBC13 inh; UBC13 polyubiquitination, TR-FRET, biochemical; inhibition, % at 10 µM; hit rate 68% among 1,400; in the data active means inhibition above about 45%; inconclusive means no clear call, values can overlap the other calls
* hit, by the source's call. Most compounds without a hit are left out; they make up all but 2.5% or so of the library.

Results for Cc1ccccc1C(=O)NCC(=O)NNC(=S)NC(=O)c1ccccc1C ?
MEKK3 PB1 HTS: 100; UBC13 inh: 87*; Rce1 inhib: inactive; MEKK2 WT-MEK5: 101; MEKK2 mut-MEK5: 0; Casp3 counter: 4; UBC13 conf: 78*

How did OC(CNCC1CCCO1)COc1ccc(OCC(O)CNCC2CCCO2)cc1 (stereo unspecified) do in these assays?
MEKK3 PB1 HTS: 106; UBC13 inh: -7; Rce1 inhib: inactive; MEKK2 WT-MEK5: 99; MEKK2 mut-MEK5: 3

How did Cc1nnc(SCC(=O)Nc2nc(-c3ccc(F)cc3)cs2)[nH]c1=O do in these assays?
MEKK3 PB1 HTS: 121; UBC13 inh: -1; Rce1 inhib: inactive; MEKK2 WT-MEK5: 103; MEKK2 mut-MEK5: 0

What do the screens show for `CCN(C(=O)CN1CCN(c2cccc(C(F)(F)F)c2)CC1)c1c(N)n(Cc2ccccc2)c(=O)[nH]c1=O`?
MEKK3 PB1 HTS: 104; UBC13 inh: 1; Rce1 inhib: inactive; MEKK2 WT-MEK5: 103; MEKK2 mut-MEK5: -3

Results for COc1ccc(CCN2CC(C(=O)NC3CCOCC3)CCC2=O)cc1 (stereo unspecified) ?
MEKK3 PB1 HTS: 96; UBC13 inh: 1; Rce1 inhib: inactive; MEKK2 WT-MEK5: 93; MEKK2 mut-MEK5: 0

What do the screens show for `Cc1cc(C)c2nc(-c3ccccn3)cc(C(=O)n3cccn3)c2c1`?
MEKK3 PB1 HTS: 99; UBC13 inh: 45*; Rce1 inhib: inactive; MEKK2 WT-MEK5: 96; MEKK2 mut-MEK5: -1; Casp3 counter: -3; UBC13 conf: 20

How did COCCN=c1scc(-c2ccco2)n1/N=C/c1ccc(O)c(O)c1O do in these assays?
MEKK3 PB1 HTS: 82; UBC13 inh: 46*; MEKK2 WT-MEK5: 75; MEKK2 mut-MEK5: -12; Casp3 counter: -2; UBC13 conf: 8

What do the screens show for `O=C(Nc1cccc(Cl)c1)c1ccc(OC(=S)N2CCOCC2)cc1`?
MEKK3 PB1 HTS: 95; UBC13 inh: -7; Rce1 inhib: inactive; MEKK2 WT-MEK5: 87; MEKK2 mut-MEK5: -5

How did COc1ccc(C(=O)[C@@H]2CC[C@](C)(C(=O)O)C2(C)C)cc1 do in these assays?
UBC13 inh: 1; Rce1 inhib: inactive

Results for Cn1cncc1C#Cc1c(-c2ccc(S(C)(=O)=O)cc2)sc2ccccc12 ?
UBC13 inh: 69*; Casp3 counter: -5; UBC13 conf: 50*

Results for Cc1cccc2cc(C3CC(c4cccs4)=NN3C(=O)CCC(=O)O)c(Cl)nc12 (stereo unspecified) ?
MEKK3 PB1 HTS: 96; UBC13 inh: -5; Rce1 inhib: inactive; MEKK2 WT-MEK5: 97; MEKK2 mut-MEK5: -2

How did Cc1cc(-c2cc(C(=O)O)c3ccccc3n2)c(C)s1 do in these assays?
MEKK3 PB1 HTS: 103; UBC13 inh: 9; Rce1 inhib: inactive; MEKK2 WT-MEK5: 98; MEKK2 mut-MEK5: -1

What do the screens show for `CCn1nnc(NC(=O)c2ccco2)n1`?
MEKK3 PB1 HTS: 99; UBC13 inh: 8; Rce1 inhib: inactive; MEKK2 WT-MEK5: 101; MEKK2 mut-MEK5: 1

Results for COc1ccc(/C=C2/Sc3ccc(C(=O)NCCN4CCCCCC4)cc3NC2=O)cc1 ?
MEKK3 PB1 HTS: 111; UBC13 inh: 67*; Rce1 inhib: inactive; MEKK2 WT-MEK5: 281*; MEKK2 mut-MEK5: 71*; Casp3 counter: 0; UBC13 conf: 86*

How did C/C(=C\C=C(C#N)C#N)c1cc(C#N)c(N)o1 do in these assays?
MEKK3 PB1 HTS: 104; UBC13 inh: inactive; Rce1 inhib: inactive; MEKK2 WT-MEK5: 104; MEKK2 mut-MEK5: 2

What do the screens show for `COc1ccc(-c2sc3ccccc3c2-c2ccc(OCCN3CCCCC3)cc2)cc1`?
UBC13 inh: 72*; Casp3 counter: -3; UBC13 conf: inconclusive

How did CCCCCCCCCCCCCCCC[n+]1cccc(C(=O)N(CC)CC)c1 do in these assays?
MEKK3 PB1 HTS: 76; UBC13 inh: 70*; Rce1 inhib: inactive; MEKK2 WT-MEK5: 126; MEKK2 mut-MEK5: 9; Casp3 counter: -2; UBC13 conf: 94*

Results for COC(=O)c1c(NC(=O)c2nc3ccccc3s2)sc2c1CCN(C(C)=O)C2 ?
MEKK3 PB1 HTS: 104; UBC13 inh: 104*; MEKK2 WT-MEK5: 110; MEKK2 mut-MEK5: 6; Casp3 counter: -2; UBC13 conf: 94*

How did CCn1c(=O)cc(SCC(=O)NCCCN2CCN(c3ccccc3F)CC2)c2ccccc21 do in these assays?
MEKK3 PB1 HTS: 107; UBC13 inh: 58*; Rce1 inhib: inactive; MEKK2 WT-MEK5: 116; MEKK2 mut-MEK5: 3; Casp3 counter: -3; UBC13 conf: inconclusive

What do the screens show for `Cc1ccc(NC(=S)NCCCN2CCOCC2)cc1C`?
MEKK3 PB1 HTS: 103; UBC13 inh: 0; Rce1 inhib: inactive; MEKK2 WT-MEK5: 108; MEKK2 mut-MEK5: 1

Results for Cc1[nH]c2nc3ccccc3n2c(=O)c1CCC(C)C ?
MEKK3 PB1 HTS: 105; UBC13 inh: 8; Rce1 inhib: inactive; MEKK2 WT-MEK5: 109; MEKK2 mut-MEK5: 4

What do the screens show for `Cc1cc(C)cc(OCC(=O)NNC(=S)NC(=O)C2CC2)c1`?
MEKK3 PB1 HTS: 98; UBC13 inh: 83*; Rce1 inhib: inactive; MEKK2 WT-MEK5: 104; MEKK2 mut-MEK5: 7; Casp3 counter: 4; UBC13 conf: 104*

Results for COc1cc2nc(N(CCCN(C)C)C(=O)c3ccc(S(=O)(=O)N4CCc5ccccc5C4)cc3)sc2cc1OC ?
UBC13 inh: 71*; Rce1 inhib: inactive; Casp3 counter: -1; UBC13 conf: 105*

Results for CN(C)CCN(C(=O)c1ccc2ccccc2c1)c1nc2cc3c(cc2s1)OCCO3 ?
MEKK3 PB1 HTS: 102; UBC13 inh: 26; Rce1 inhib: inactive; MEKK2 WT-MEK5: 125; MEKK2 mut-MEK5: 13

Results for Cc1ccccc1NC(=O)C1Cc2ccccc2CN1C(=O)OCc1ccccc1 (stereo unspecified) ?
MEKK3 PB1 HTS: 100; UBC13 inh: -5; Rce1 inhib: inactive; MEKK2 WT-MEK5: 98; MEKK2 mut-MEK5: -2

How did Cc1cccc(N(C(=O)c2snc(C(N)=O)c2N)C(C(=O)NCC2CCCO2)c2c[nH]c3ccccc23)c1 (stereo unspecified) do in these assays?
MEKK3 PB1 HTS: 103; UBC13 inh: 77*; Rce1 inhib: inactive; MEKK2 WT-MEK5: 104; MEKK2 mut-MEK5: -2; Casp3 counter: 4; UBC13 conf: 81*

Results for O=C(CSc1nc2ccsc2c(=O)n1Cc1ccccc1)NCc1ccco1 ?
MEKK3 PB1 HTS: 99; UBC13 inh: 50*; Rce1 inhib: inactive; MEKK2 WT-MEK5: 103; MEKK2 mut-MEK5: 4; Casp3 counter: 0; UBC13 conf: 68*

Results for CC(=O)Nc1ccc(NC(=O)c2nc(S(=O)(=O)Cc3cccc(C)c3)ncc2Cl)cc1 ?
MEKK3 PB1 HTS: 103; UBC13 inh: 45*; Rce1 inhib: inactive; MEKK2 WT-MEK5: 108; MEKK2 mut-MEK5: 1; Casp3 counter: 2; UBC13 conf: 47*
